According to the supplement of paper PMC11732987, “Enantioselective OTUD7B fragment discovery through chemoproteomics screening and high-throughput optimisation” (Communications Chemistry, 2025):
Unmarked numbers belong to inactive results.

What was measured:
Assay in all cases: log2 ratio of Biotin-Ahx-Ub-VS probe labelling (fragment/DMSO); higher = less target engagement (more negative = stronger competition), active = hit call of the paper (q ≤ 0.05, log2 ratio ≤ -1)
Settings in all cases: compound concentration: 200 uM; treatment time: 3 h
[1] = biological target: T1, USP19 (UniProt O94966)
T1 sequence (whole entry): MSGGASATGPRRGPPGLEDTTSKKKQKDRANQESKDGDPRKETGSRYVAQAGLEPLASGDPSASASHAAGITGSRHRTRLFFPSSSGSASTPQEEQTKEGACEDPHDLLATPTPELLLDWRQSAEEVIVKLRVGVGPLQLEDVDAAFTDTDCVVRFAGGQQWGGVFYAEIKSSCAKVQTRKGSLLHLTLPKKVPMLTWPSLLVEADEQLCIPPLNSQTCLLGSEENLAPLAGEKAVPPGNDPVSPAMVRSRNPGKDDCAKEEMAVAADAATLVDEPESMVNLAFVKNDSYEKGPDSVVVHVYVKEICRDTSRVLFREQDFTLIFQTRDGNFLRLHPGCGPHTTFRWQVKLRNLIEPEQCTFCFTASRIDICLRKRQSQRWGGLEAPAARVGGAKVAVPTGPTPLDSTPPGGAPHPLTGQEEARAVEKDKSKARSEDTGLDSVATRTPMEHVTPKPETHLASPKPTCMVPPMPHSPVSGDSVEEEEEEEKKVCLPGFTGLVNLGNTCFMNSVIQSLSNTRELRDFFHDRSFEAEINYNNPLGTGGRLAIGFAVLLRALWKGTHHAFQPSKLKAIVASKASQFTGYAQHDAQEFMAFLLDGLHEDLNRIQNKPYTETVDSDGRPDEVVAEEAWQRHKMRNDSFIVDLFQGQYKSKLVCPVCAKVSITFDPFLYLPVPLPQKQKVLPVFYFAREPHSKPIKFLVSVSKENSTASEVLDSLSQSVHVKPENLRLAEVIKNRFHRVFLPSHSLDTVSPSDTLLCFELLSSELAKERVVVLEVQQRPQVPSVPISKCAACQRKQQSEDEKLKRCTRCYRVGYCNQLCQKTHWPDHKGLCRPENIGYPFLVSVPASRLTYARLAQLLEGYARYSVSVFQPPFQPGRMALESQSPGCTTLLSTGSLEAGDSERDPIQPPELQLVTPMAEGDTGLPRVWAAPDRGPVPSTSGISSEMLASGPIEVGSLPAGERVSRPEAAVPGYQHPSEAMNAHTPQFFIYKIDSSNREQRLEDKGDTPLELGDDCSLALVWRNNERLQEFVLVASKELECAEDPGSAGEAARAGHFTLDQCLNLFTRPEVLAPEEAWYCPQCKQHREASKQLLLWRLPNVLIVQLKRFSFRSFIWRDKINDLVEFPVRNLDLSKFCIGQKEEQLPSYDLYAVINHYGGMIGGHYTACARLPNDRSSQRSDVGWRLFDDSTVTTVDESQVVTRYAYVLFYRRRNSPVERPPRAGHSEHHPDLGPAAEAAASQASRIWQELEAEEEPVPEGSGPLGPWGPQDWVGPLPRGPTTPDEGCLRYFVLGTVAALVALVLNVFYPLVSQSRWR
Method in brief: (§1)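 HEK293T lysate, 495 µg per sample in Tris/CHAPS/IGEPAL buffer with protease inhibitors, was treated in triplicate with fragment at 200 µM or vehicle for 3 h and then with Biotin-Ahx-Ub-VS at 0.5 µM final for 1 h. Labelled DUBs were NeutrAvidin-enriched, digested with LysC and trypsin, and run by diaPASEF LC-MS/MS. Spectronaut label-free quantities were global-median-normalised, and values are average log2 fragment/vehicle ratios by unpaired t-test on proteins with ≥2 unique peptides.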

[2] = biological target: T2, USP22 (UniProt Q9UPT9)
T2 sequence (whole entry): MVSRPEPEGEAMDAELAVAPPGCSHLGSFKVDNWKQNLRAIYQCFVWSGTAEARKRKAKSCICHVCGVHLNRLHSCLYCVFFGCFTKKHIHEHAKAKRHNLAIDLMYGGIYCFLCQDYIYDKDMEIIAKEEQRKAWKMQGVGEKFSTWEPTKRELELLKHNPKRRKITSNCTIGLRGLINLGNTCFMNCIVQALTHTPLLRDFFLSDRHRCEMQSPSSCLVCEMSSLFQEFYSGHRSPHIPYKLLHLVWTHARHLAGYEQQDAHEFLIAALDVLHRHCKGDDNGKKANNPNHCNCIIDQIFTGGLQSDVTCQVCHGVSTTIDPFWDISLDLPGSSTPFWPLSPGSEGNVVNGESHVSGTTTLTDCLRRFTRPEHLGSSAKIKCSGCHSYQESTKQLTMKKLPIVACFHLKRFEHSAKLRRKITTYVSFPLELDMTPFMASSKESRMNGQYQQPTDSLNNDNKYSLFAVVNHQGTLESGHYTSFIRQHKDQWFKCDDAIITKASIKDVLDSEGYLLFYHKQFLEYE
Method in brief: as §1

[3] = biological target: USP24 (UniProt Q9UPU5)
Method in brief: as §1

[4] = biological target: T3, USP25 (UniProt Q9UHP3)
T3 sequence (whole entry): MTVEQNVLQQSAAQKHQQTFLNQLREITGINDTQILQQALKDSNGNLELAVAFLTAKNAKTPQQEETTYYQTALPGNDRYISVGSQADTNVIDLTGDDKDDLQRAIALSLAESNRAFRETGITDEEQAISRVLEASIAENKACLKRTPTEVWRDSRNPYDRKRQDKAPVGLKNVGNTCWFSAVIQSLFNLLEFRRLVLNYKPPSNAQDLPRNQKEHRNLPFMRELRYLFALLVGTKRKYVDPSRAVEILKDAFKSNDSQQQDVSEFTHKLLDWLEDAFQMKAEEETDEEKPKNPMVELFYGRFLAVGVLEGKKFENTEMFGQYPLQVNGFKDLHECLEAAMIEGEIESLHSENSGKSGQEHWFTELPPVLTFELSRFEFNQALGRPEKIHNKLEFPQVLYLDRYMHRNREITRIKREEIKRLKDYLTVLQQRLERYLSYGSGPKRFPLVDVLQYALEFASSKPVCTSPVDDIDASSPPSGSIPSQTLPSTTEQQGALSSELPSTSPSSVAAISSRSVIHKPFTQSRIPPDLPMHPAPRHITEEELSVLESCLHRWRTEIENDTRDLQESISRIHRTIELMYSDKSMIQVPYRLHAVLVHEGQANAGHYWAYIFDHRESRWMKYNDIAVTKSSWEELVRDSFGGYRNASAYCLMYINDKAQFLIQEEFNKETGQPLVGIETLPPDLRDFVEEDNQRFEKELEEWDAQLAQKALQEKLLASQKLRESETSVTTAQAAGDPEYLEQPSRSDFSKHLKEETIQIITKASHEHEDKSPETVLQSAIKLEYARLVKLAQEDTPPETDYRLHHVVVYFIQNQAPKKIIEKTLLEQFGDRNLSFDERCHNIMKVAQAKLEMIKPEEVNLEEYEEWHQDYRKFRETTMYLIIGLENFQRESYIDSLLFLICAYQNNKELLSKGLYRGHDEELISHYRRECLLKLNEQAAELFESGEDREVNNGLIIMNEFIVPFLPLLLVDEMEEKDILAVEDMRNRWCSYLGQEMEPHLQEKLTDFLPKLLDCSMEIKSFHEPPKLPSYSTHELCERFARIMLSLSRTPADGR
Method in brief: as §1

[5] = biological target: T4, USP28 (UniProt Q96RU2)
T4 sequence (whole entry): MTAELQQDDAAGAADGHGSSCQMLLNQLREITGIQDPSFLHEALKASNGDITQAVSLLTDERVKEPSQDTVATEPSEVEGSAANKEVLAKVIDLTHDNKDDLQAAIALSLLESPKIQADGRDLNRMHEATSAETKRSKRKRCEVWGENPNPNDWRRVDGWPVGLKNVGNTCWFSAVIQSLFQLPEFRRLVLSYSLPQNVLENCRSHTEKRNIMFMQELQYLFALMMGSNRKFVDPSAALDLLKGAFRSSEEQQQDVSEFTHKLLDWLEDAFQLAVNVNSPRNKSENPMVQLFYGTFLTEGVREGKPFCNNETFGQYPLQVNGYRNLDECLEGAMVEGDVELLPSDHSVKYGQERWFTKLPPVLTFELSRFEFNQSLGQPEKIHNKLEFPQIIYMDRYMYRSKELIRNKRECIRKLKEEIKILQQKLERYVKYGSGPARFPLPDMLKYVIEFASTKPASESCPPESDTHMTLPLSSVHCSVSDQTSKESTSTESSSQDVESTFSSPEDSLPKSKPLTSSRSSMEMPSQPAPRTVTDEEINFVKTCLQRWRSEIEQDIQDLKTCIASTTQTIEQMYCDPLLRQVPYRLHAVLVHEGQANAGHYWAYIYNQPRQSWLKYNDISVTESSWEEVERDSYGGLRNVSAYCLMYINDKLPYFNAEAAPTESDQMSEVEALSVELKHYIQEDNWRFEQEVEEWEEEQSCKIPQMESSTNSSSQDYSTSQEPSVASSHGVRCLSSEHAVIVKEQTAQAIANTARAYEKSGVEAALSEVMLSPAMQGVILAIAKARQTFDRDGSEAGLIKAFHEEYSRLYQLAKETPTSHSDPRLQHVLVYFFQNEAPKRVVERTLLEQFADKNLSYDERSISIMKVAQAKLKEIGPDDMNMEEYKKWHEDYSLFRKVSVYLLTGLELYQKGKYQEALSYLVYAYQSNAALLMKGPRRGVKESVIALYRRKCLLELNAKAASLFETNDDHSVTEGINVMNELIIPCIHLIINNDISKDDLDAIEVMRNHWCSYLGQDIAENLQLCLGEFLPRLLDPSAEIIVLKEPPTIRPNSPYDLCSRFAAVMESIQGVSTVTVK
Method in brief: as §1

Chain of USP24 (Q9UPU5 whole entry): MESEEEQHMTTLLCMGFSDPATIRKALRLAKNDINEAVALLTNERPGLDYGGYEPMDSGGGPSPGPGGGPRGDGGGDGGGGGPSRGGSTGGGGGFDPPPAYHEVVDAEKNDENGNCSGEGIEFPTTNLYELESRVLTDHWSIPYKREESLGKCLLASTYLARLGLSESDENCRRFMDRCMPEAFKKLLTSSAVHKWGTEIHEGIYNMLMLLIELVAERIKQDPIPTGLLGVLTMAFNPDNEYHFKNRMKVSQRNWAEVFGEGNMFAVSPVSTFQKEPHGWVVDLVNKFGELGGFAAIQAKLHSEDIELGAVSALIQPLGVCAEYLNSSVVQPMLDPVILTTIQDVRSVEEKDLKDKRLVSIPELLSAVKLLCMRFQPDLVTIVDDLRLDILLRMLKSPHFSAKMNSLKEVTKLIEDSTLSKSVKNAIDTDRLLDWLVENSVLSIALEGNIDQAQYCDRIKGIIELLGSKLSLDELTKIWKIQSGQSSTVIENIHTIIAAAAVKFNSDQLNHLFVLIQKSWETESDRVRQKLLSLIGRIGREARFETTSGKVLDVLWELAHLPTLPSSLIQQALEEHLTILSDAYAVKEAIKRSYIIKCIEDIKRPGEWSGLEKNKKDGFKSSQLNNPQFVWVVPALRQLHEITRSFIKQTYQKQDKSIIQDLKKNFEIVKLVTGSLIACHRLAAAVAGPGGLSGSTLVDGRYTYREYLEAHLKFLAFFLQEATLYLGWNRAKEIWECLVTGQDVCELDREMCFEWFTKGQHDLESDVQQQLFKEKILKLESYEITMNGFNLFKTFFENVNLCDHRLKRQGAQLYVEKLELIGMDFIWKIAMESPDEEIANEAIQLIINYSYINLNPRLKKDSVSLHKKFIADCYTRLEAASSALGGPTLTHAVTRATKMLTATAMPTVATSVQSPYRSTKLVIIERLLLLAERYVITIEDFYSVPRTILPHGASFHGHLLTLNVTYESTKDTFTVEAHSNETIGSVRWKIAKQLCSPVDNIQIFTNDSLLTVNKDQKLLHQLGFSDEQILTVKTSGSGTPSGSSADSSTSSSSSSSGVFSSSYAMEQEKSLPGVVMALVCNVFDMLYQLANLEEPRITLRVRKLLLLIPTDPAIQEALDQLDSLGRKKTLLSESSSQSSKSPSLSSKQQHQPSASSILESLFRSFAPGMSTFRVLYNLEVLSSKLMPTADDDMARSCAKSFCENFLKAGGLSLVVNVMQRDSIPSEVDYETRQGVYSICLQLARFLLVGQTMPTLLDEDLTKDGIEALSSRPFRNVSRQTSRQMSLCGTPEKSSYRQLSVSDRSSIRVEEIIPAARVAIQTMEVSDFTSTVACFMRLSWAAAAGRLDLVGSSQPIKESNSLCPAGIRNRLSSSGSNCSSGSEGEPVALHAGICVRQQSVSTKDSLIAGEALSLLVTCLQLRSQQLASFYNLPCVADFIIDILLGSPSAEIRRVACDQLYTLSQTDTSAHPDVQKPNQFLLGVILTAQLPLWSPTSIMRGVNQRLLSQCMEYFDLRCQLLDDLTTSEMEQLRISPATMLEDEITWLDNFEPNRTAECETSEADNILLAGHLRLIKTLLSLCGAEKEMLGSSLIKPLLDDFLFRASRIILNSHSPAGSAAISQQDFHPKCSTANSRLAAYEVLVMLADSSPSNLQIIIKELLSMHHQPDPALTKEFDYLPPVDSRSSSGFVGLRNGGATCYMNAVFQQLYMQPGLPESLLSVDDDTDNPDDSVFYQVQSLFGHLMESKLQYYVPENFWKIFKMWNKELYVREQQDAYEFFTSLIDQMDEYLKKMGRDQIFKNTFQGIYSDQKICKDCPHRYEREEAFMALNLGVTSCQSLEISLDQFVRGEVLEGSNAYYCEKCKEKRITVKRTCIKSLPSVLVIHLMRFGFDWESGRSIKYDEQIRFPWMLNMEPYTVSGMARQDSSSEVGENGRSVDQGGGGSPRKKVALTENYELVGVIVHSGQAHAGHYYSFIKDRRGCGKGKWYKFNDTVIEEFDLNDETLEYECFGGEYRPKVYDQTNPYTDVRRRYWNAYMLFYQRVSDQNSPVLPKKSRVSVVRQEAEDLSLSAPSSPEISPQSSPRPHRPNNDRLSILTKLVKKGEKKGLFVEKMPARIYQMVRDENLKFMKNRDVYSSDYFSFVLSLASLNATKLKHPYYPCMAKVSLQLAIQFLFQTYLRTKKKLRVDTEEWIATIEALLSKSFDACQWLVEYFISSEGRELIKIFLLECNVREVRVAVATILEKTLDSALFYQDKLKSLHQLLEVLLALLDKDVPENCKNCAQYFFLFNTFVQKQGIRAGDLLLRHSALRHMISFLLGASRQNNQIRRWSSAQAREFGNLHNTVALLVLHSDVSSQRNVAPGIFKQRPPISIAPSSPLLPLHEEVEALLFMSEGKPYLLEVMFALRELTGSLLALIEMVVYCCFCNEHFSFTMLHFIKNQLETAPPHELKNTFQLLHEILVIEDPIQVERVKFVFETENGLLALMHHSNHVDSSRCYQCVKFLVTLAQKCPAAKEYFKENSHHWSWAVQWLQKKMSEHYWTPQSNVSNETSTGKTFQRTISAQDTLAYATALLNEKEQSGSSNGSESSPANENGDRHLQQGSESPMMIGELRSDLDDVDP

Q: Which results are given for `O=C(CCl)N1CCOC(c2cccc(F)c2)C1` (stereo not given)?
A: log2 ratio of Biotin-Ahx-Ub-VS probe labelling [1]: -0.335; log2 ratio of Biotin-Ahx-Ub-VS probe labelling [2]: -0.24; log2 ratio of Biotin-Ahx-Ub-VS probe labelling [3]: -1.13 (active); log2 ratio of Biotin-Ahx-Ub-VS probe labelling [4]: -0.541; log2 ratio of Biotin-Ahx-Ub-VS probe labelling [5]: -0.953
